Key:
Test in all cases: PBM binding z-score (relative to random genomic background probes); higher = stronger binding; sequences stand for … in GC…GCGATTGACAGCGTAGAATGAAGG
[1] = test system: RARb homodimer (NR concentration 270 nM)
In short: (§1)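 Each nuclear receptor dimer, without ligand, was incubated for 1 h on custom Agilent 4×180K protein-binding microarrays. Binding was detected with antibodies against each partner (one per run), and scanned fluorescence was regression-normalized. The binding z-scores are referenced to random human genomic background probes.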

[2] = test system: RARg:RXRa (NR concentration 270 nM, RXRa partner concentration 90 nM)
In short: as §1

[3] = test system: RARg homodimer (NR concentration 270 nM)
In short: as §1

[4] = test system: RXRa DBDmut IVT, anti-RXR (DBD mutation: RXRa K156A/R161A, NR concentration 90 nM)
In short: as §1

[5] = test system: RXRa homodimer (NR concentration 180 nM)
In short: as §1

[6] = test system: THRa:RXRa (NR concentration 90 nM, RXRa partner concentration 90 nM)
In short: as §1

[7] = test system: THRa homodimer (NR concentration 90 nM)
In short: as §1

[8] = test system: VDR homodimer (NR concentration 270 nM)
In short: as §1

GCTAGCAGGCCATTTGGGTCACCCAATGACGGGC showed a PBM binding z-score [1] of 2.08, a PBM binding z-score [2] of 1.52 and a PBM binding z-score [3] of 1.58. For the same sequence, the PBM binding z-score [4] was -0.734, the PBM binding z-score [5] was 1.16 and the PBM binding z-score [6] was 2.19. The PBM binding z-score [7] was 0.834 and the PBM binding z-score [8] was 0.435.
CAAACTTGGTCACGAAAGGTCAAAGTCGAATGAC was tested, and the PBM binding z-score [1] was 4.71, the PBM binding z-score [2] was 6.15 and the PBM binding z-score [3] was 6.2. It also gave a PBM binding z-score [4] of 1.4, a PBM binding z-score [5] of 7.01 and a PBM binding z-score [6] of 4.07. It also gave a PBM binding z-score [7] of 0.947 and a PBM binding z-score [8] of 3.11.
TCAGATAGGTGAAGGTAACTCAGGTACGCAGTCG gave a PBM binding z-score [1] of 0.689, a PBM binding z-score [2] of 0.578 and a PBM binding z-score [3] of 0.814. The PBM binding z-score [4] was 1.22, the PBM binding z-score [5] was 1.08 and the PBM binding z-score [6] was 1.17. The PBM binding z-score [7] was 0.217 and the PBM binding z-score [8] was 0.382.
ACTATTAGTTGAGACGAGAGCAACCGATAGGTTG was tested, and the PBM binding z-score [1] was -0.441, the PBM binding z-score [2] was 0.044 and the PBM binding z-score [3] was 0.359. It also gave a PBM binding z-score [4] of -0.00279, a PBM binding z-score [5] of 0.11 and a PBM binding z-score [6] of -0.0893. For the same sequence, the PBM binding z-score [7] was -0.555 and the PBM binding z-score [8] was -0.215.
TCTCGGAGAACACGAAAGGTCAGAGCTCGACATC was tested, and the PBM binding z-score [1] was 4.31, the PBM binding z-score [2] was 3.67 and the PBM binding z-score [3] was 3.24. For the same sequence, the PBM binding z-score [4] was 0.702, the PBM binding z-score [5] was 3.72 and the PBM binding z-score [6] was 2.63. For the same sequence, the PBM binding z-score [7] was 0.193 and the PBM binding z-score [8] was 0.319.
Sequence AGTCAAGGTTCAGGACGAGGTAACGTAAAGCACG has a PBM binding z-score [1] of 1.55, a PBM binding z-score [2] of 3.45 and a PBM binding z-score [3] of 2.41. It also gave a PBM binding z-score [4] of 2.61, a PBM binding z-score [5] of 2.19 and a PBM binding z-score [6] of 3.55. It also gave a PBM binding z-score [7] of 1.75 and a PBM binding z-score [8] of 2.25.
CGAACGAGGGCATGAGTTGCTAGCAAATGCCGAT showed a PBM binding z-score [1] of 0.64, a PBM binding z-score [2] of 1.05 and a PBM binding z-score [3] of 1.42. It also gave a PBM binding z-score [4] of 2.17, a PBM binding z-score [5] of 0.709 and a PBM binding z-score [6] of 1.11. For the same sequence, the PBM binding z-score [7] was -0.232 and the PBM binding z-score [8] was 1.05.

— the supplement of paper PMC6555819
